TEAD-YAP inh = TEAD-YAP interaction inhibition | HEK-TIYL cells, TEAD-Gal4/YAP UAS-luciferase luminescence | inhibition, % at 9.12 µM | hit rate 1.4% among 640,000 | AID 1259422; in the data active = inhibition above about 32%;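 also: 0% = median of test compound wells and 100% = reference inhibitor wells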
FBW7 act = human FBW7 E3 ligase activation, primary screen | Q969H0 | AlphaScreen FBW7–phospho-cyclin E peptide binding, activator screen | normalized activity (activation), % at 26.1 µM | hit rate 0.13% among 650,000; in the data active = normalized activity above about 1.9%;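 also: purified mutant Fbw7 with reduced substrate affinity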
MITF primary = blocks human microphthalmia-associated transcription factor; O75030; AlphaScreen MITF homodimerization, bead proximity signal; inhibition, % at 2.6 µM; hit rate 0.91% among 650,000; in the data active = inhibition above about 50%;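 also: 0% = vehicle wells with protein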
Target sequence (O75030 whole entry, looked up): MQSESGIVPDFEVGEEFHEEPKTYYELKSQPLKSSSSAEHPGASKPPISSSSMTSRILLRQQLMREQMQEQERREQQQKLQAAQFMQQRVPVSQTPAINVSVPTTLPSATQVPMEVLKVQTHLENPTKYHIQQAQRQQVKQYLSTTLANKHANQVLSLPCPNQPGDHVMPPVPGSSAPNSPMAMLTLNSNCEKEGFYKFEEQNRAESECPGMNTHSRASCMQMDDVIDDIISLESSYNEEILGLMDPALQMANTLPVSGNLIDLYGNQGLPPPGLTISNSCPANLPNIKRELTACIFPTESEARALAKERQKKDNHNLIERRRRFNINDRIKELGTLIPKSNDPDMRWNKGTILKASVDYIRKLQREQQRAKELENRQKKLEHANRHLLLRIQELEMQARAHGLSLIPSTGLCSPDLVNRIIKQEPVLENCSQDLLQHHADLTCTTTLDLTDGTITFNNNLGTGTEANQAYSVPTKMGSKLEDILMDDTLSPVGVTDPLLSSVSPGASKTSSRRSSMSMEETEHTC
GPR151 ag = human GPR151 activation; Q8TDV0; PathHunter beta-arrestin GPR151 cells, luminescence; activation, % at 11.2 µM; hit rate 1% among 650,000; in the data active = activation above about 4.9%;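 also: 0% = median of compound wells and 100% = cells with positive control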
An asterisk follows results filed as active. Compounds with a hit are over-represented: about 3.5% of the library has one in this group of screens.

For CN(C)c1ccnc2sc(C(N)=O)c(N)c12 the results were TEAD-YAP inh 53*, FBW7 act 0, MITF primary 11 and GPR151 ag -1.
CCOC(=O)c1c(C)oc2c1cc(NS(=O)(=O)c1ccc(OC)cc1)c1ccccc12 was read as TEAD-YAP inh 51*, FBW7 act 0, MITF primary 10 and GPR151 ag 0.
Screening COc1cccc(-c2nnc3sc(CN4CCc5ccccc5C4)cn23)c1 returned TEAD-YAP inh 49*, FBW7 act 0, MITF primary 3 and GPR151 ag 1.
O=C(CSCc1ccccc1)Nc1nnc(SCC(=O)OCc2ccccc2)s1 was read as TEAD-YAP inh -7, FBW7 act 0, MITF primary -9 and GPR151 ag -1.
For COc1ccc(C(=O)[C@@H]2[C@@H](c3ccccc3F)C(C#N)(C#N)[C@H]3C=Cc4ccccc4N23)cc1 the results were TEAD-YAP inh 67*, FBW7 act 0, MITF primary 0 and GPR151 ag 0.
`CCN(CC)c1ccc(C2Nc3ccccc3NC3=C2C(=O)CC(C)(C)C3)cc1` (configuration not stated) gave TEAD-YAP inh 54*, FBW7 act 0, MITF primary 1 and GPR151 ag 0.
Screening COCc1cc(C)nc2sc3c(c12)NC(c1ccccc1[N+](=O)[O-])NC3=O (configuration not stated) returned TEAD-YAP inh -5, FBW7 act 0, MITF primary 3 and GPR151 ag 1.
`CCCSc1nnc(Sc2nnnn2-c2ccccc2)s1` gave TEAD-YAP inh 56*, FBW7 act 0, MITF primary 3 and GPR151 ag 1.
Screening CC1(C)CC(N2CCCC2)=CC(=[N+]2CCCC2)C1 returned TEAD-YAP inh 52*, FBW7 act 0, MITF primary 0 and GPR151 ag 1.
Screening CCOC(=O)C1=C(C)N=c2s/c(=C/c3cc(Br)c(Br)o3)c(=O)n2C1c1cccs1 (configuration not stated) returned TEAD-YAP inh -10, FBW7 act 0, MITF primary 3 and GPR151 ag -1.
For CCCCc1ccc(-c2nc(Nc3cc(Oc4ccccc4)cc([N+](=O)[O-])c3)c3ccccc3n2)cc1 the results were TEAD-YAP inh 50*, FBW7 act 0, MITF primary -12 and GPR151 ag 4.
`CN1CCN(c2ncn(-c3ccc(Nc4ncc(F)c(-c5cc(F)cc(N6CCOCC6)c5)n4)cc3)n2)CC1` gave TEAD-YAP inh 77*, FBW7 act 0, MITF primary 0 and GPR151 ag 1.
`O=C1N[C@@H](Cc2ccc(Cl)cc2)C(=O)N2CCN(Cc3ccc(Cl)s3)C[C@H]12` gave TEAD-YAP inh 0, FBW7 act 0, MITF primary -5 and GPR151 ag 1.
CCN1CCN(C2=CC(=[N+]3CCCC3)CC(C)(C)C2)CC1 was read as TEAD-YAP inh 6, FBW7 act 0, MITF primary -8 and GPR151 ag 2.
`Cc1cc(/C=C(\C#N)C(=O)N2CCOCC2)c(C)n1-c1ccccc1` gave TEAD-YAP inh 71*, FBW7 act 0, MITF primary 2 and GPR151 ag -3.
CCOC(=O)N1CCC(NC(=O)c2ccc(N3CC4CC(C3)c3cccc(=O)n3C4)c(NC(=O)c3ccc(C(C)(C)C)cc3)c2)CC1 (configuration not stated) was read as TEAD-YAP inh -13, FBW7 act 0, MITF primary 1 and GPR151 ag 0.
CCOC(=O)c1c(C)oc2ccc(NS(=O)(=O)c3ccc(Br)cc3)cc12 was read as TEAD-YAP inh -9, FBW7 act 0, MITF primary -5 and GPR151 ag 0.
For Cc1cc(C(=O)CN2C(=O)C3CC=CCC3C2=O)c(C)n1CC1CCCO1 (configuration not stated) the results were TEAD-YAP inh 36*, FBW7 act 0, MITF primary -2 and GPR151 ag 1.
For CC(C)n1cnc2c(NCc3nc4ccccc4[nH]3)nc(Nc3nccc4ccccc34)nc21 the results were TEAD-YAP inh 43*, FBW7 act 1, MITF primary 4 and GPR151 ag 0.
Screening CCCCC(=O)NC(c1ccc(Cl)cc1Cl)c1ccc2cccnc2c1O (configuration not stated) returned TEAD-YAP inh 46*, FBW7 act -1, MITF primary 17 and GPR151 ag 1.
`COc1ccc(Cl)cc1NS(=O)(=O)c1ccc(C)cc1OC` gave TEAD-YAP inh 52*, FBW7 act 0, MITF primary -7 and GPR151 ag 0.
Cc1ccc2c(ccc(/C=C/c3ccc(N(C)C)cc3)[n+]2C)c1 was read as TEAD-YAP inh 41*, FBW7 act 0, MITF primary 16 and GPR151 ag 4.
`CCOC(=O)c1cnn(-c2nc3ccccc3[nH]2)c1N` gave TEAD-YAP inh 42*, FBW7 act 0, MITF primary 16 and GPR151 ag -6.
Cc1csc(-c2cnc3ccc(NCc4ccccn4)nn23)c1 was read as TEAD-YAP inh 40*, FBW7 act 0, MITF primary 12 and GPR151 ag 1.
For CCOC(=O)c1[nH]c2c(c1C)C(=O)CC(c1cccc(OC)c1)C2 (configuration not stated) the results were TEAD-YAP inh 44*, FBW7 act 0, MITF primary -3 and GPR151 ag 1.
For Cc1ccc(C(=O)N2CCN(c3ccc([N+](=O)[O-])cc3)CC2C)cc1 (configuration not stated) the results were TEAD-YAP inh 39*, FBW7 act 0, MITF primary 5 and GPR151 ag 1.
`C=CCOc1ccc(/C=C2\SC(NC(C)=O)=NC2=O)cc1OCC` gave TEAD-YAP inh 9, FBW7 act 0, MITF primary 6 and GPR151 ag 1.
Screening Cc1ccc(NC(=O)CN(C)C(=O)CCl)cc1 returned TEAD-YAP inh 63*, FBW7 act 0, MITF primary 4 and GPR151 ag -1.
Screening COc1cccc(CN(C)CCN(C)C)c1O returned TEAD-YAP inh 1, FBW7 act 0, MITF primary -1 and GPR151 ag -2.
Screening COc1cccc(N2C(=O)C(=O)/C(=C(/O)c3ccccc3)C2c2ccc([N+](=O)[O-])cc2)c1 (configuration not stated) returned TEAD-YAP inh -8, FBW7 act 0, MITF primary -7 and GPR151 ag 0.
`O=C(O)c1ccccc1/C=N/Nc1nc2ccccc2s1` gave TEAD-YAP inh 94*, FBW7 act 0, MITF primary 5 and GPR151 ag -7.
For CC(=O)c1c(C)[nH]c(C(=O)N2CCN(c3ccc(F)cc3)CC2)c1C the results were TEAD-YAP inh -3, FBW7 act 0, MITF primary -1 and GPR151 ag 0.
CC(C)CC(=O)N1CCN(C(=O)c2cccs2)CC1 was read as TEAD-YAP inh 6, FBW7 act 0, MITF primary 7 and GPR151 ag -1.
Screening Cn1c(=O)c2c(nc(SCC(=O)N3CCCCC3)n2Cc2ccc(F)cc2)n(C)c1=O returned TEAD-YAP inh 6, FBW7 act 0, MITF primary 20 and GPR151 ag 0.
COc1nn(C)cc1C(=O)N1CCC(C(=O)NCc2ccccn2)CC1 was read as TEAD-YAP inh 7, FBW7 act 0, MITF primary 4 and GPR151 ag -1.
`CC(CN1CCC2(CCC(=O)N2Cc2ccccc2F)CC1)c1ccccc1` (configuration not stated) gave TEAD-YAP inh 6, FBW7 act 0, MITF primary 9 and GPR151 ag -1.
